In a collection of fitness landscapes (doi:10.1016/j.celrep.2020.107928):
The full ranking holds about 81,000 sequences; the median of “one-hybrid fitness for binding NBS DNA” is about -0.1, and the highest 2% start at about 0.36. The sample holds the highest values, similar sequences and a random draw of the others, so the mix is not that of the screen.

B1: Caulobacter ParB omega fusion; a variant is named by its letters at X, in order, B8GW30 (parent)
chain: MESVVVGEPGMSEGRRGLGRGLSALLGEVDAAPAQAPGEQLGGSREAPIEILQRNPDQPRRTFREEDLEDLSNSIREKGVLQPILVRPSPDTAGEYQIVAGERAWRAAQRAGLKTVPIMVRELDDLAVLEIGIIENVQRADLNVLEEALSYKVLMEKFERTQENIAQTIGKSXSHVANXMRLLXLPDEVQSYLVSGELTAXHARAIAAAADPVALAKQIIEGGLSVRETEALARKAPNLSAGKSKGGRPPRVKDTDTQALESDLSSVLGLDVSIDHRGSTGTLTITYATLEQLDDLCNRLTRGI

Variants of: B1
Assay: one-hybrid fitness for binding NBS DNA (the Noc-binding site; scaled: cognate 1, non-cognate 0); higher = stronger binding
Settings: with NBS DNA site
Procedure, shortened: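 Selection: bacterial one-hybrid in E. coli USO, HIS3 reporter with the site 19 bp from the promoter, 48 hours at 37°C on M9-minus-histidine plus 0.1 mM IPTG and 5 mM 3-AT. Libraries were Caulobacter ParB with four randomised specificity codons, sequenced on Illumina before and after selection. Fitness is the rescaled log change in variant-to-wild-type read ratio, anchored to the cognate and non-cognate sites.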

one-hybrid fitness for binding NBS DNA, 0.493:
QYQR

one-hybrid fitness for binding NBS DNA, 0.373:
QMVT

one-hybrid fitness for binding NBS DNA, 0.75:
QMKT

one-hybrid fitness for binding NBS DNA, 0.443:
RKDR

one-hybrid fitness for binding NBS DNA, 0.204:
QYWS

one-hybrid fitness for binding NBS DNA, 0.305:
QYDR

one-hybrid fitness for binding NBS DNA, 0.377:
QYGS

one-hybrid fitness for binding NBS DNA, 0.206:
QKHY

one-hybrid fitness for binding NBS DNA, 0.281:
RKNC

one-hybrid fitness for binding NBS DNA, 0.258:
RKRM

one-hybrid fitness for binding NBS DNA, 0.301:
RKGH

one-hybrid fitness for binding NBS DNA, 0.648:
RKHR

one-hybrid fitness for binding NBS DNA, 0.541:
QYHR

one-hybrid fitness for binding NBS DNA, 0.49:
RKWR

one-hybrid fitness for binding NBS DNA, 0.993:
QKRR

one-hybrid fitness for binding NBS DNA, 0.581:
RKSR

one-hybrid fitness for binding NBS DNA, 0.414:
QYWR

one-hybrid fitness for binding NBS DNA, 0.616:
QKGR

one-hybrid fitness for binding NBS DNA, 0.211:
RKSH

one-hybrid fitness for binding NBS DNA, 0.661:
QKHR

one-hybrid fitness for binding NBS DNA, 0.482:
QYMR

one-hybrid fitness for binding NBS DNA, 0.235:
NKRR

one-hybrid fitness for binding NBS DNA, 0.505:
QKYR

one-hybrid fitness for binding NBS DNA, 0.499:
QYSR

one-hybrid fitness for binding NBS DNA, 0.222:
RKRK

one-hybrid fitness for binding NBS DNA, 0.736:
RKRR

one-hybrid fitness for binding NBS DNA, 0.573:
RKYR
RKQR

one-hybrid fitness for binding NBS DNA, 0.363:
QKER

one-hybrid fitness for binding NBS DNA, 0.606:
RKGR

one-hybrid fitness for binding NBS DNA, 0.599:
QYNR

one-hybrid fitness for binding NBS DNA, 0.639:
RKNR

one-hybrid fitness for binding NBS DNA, 0.246:
QYNH

one-hybrid fitness for binding NBS DNA, ≤ 0.2:
QYSN
QYGN
QYSD
QYNN
QYGD
KTNH
HNTA
HIMR
YTFW
SKSC
VRCG
PIKT
QYQK
QYMD
QYQC
QYHD
QYHG
QYMF
QYWH
NPVN
YEWR
QQIF
YGVH
SDSA
TTTF
EAYV
QLSK
GGTS
IDHN
HIKY
SKIG
APVA
QMVN
DMKT
NMKT
EKHS
VRAW
HGTC
VCQG
HNDV
TFTP
WASL
AFSH
QKGN
QKHN
QKGP
QKYP
DKRR
PTNP
HCFY
IFEL
SQFR
SQRR
VILC
QAWG
NLDR
PTAP
DHKN
EVMR
TDVL
SRRL
GLRT
RKYN
RKHF
RKYF
RKNP
RKHQ
GTKM
DLTE
LAPI
SAAD
NGLS
NRSI
RRTL
LHEN
HLQP
MMSM
LRWK
RKQM
RKWH
RKSD
RKQQ
RKGP
RKWP
MTIG
VDYG
AHFR
QHIC
TCFS
VSQV
PITE
GSCV
NCKS
YSQQ
MHKT
PLRH
SRLF
IRKG
HKFT
PTAM

one-hybrid fitness for binding NBS DNA, 0.437:
QYNS
